Screening results as filed in PubChem BioAssay.
In the library only some 8.5% were active in any assay of this set; here they are far more common.
GoLoco inh red: RGS12 GoLoco-Gai1 interaction inhibition; P63096; Gai1:RGS12 GoLoco peptide FP, rhodamine, 10 min; Potency, µM (titrated, usually from 61.6 µM), for the others: at the top dose activity, negative = inhibition, usual class: inhibitors; 0.44% of 230,000 active; AID 880; active means well fitted inhibition curve with a large enough effect, not every such curve was filed as active; inactive means no such curve, though single readings can be large or run the other way; further: potency means the concentration at half of the fitted maximal effect; nearly all actives have a fitted effect of over 30% in size
NPSR antagonist: blocks cAMP signaling of the human neuropeptide S receptor; 1% of 220,000 active; Potency, µM (doses to about 38.3 µM), for inactives: at the highest dose activity change, negative = inhibition, most hits filed as inhibitors; CHO-NPSR cells, cAMP TR-FRET, antagonist mode; AID 1461; Q6W5P4; active means well fitted curve in the direction sought with a large enough effect; inconclusive means small, poorly fitted or top-dose-only effect, or another doubt; inactive means no such curve, though single readings can be large; an effect the other way counts as inactive or inconclusive; further: potency means the concentration at half of the fitted maximal effect; nearly all actives have a fitted effect of over 50% in size
KDM4E inh: JMJD2E (human) inhibition; JMJD2E catalytic domain, FDH-coupled NADH fluorescence (FDH is formaldehyde dehydrogenase); Potency, µM (doses to about 57.1 µM), inactives show at the top dose activity change, negative = inhibition, hits mostly inhibitors; 1.6% of 230,000 active;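 further: potency means the concentration at half of the fitted maximal effect; 0% = wells with enzyme and -100% = buffer wells without enzyme; nearly all actives have a fitted effect of over 50% in size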
Sfp PPTase inh: Sfp phosphopantetheinyl transferase inhibition | Q9F4F7 | Potency, µM, for the others: largest response in the series, negative = inhibition, hits mostly inhibitors | AID 1490 | Biochemical Sfp PPTase activity, qHTS | 3.5% of 310,000 active; active means well fitted curve in the direction sought with a large enough effect; inconclusive means small, poorly fitted or top-dose-only effect, or another doubt; inactive means no such curve, though single readings can be large; an effect the other way counts as inactive or inconclusive;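 further: the enzyme is Sfp with the accession as filed and its product quenches rhodamine fluorescence; potency means the concentration at half of the fitted maximal effect; 0% = enzyme reaction without inhibitor and -100% = no enzyme wells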
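Sfp 15 nM + cpd, 15 min RT; start w/ rhodamine-CoA 5 uM, BHQ-2-YbbR 12.5 uM (final); 50 mM Hepes pH 7.6, 10 mM MgCl2, 0.01% NP-40, 0.01% BSA; read 525/598 nm at 0 and 30 min.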
FBPA coupling cs: inhibits coupling enzyme system, counter-screen for aldolase hits. 0.67% of 290,000 active. activity change, negative = inhibition, % at 58.2 µM, hits read low. coupling enzyme system counterscreen, AmpLite Red fluorescence. AID 2472; in the data active means activity change below about -30%
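Fluorescence at 525 nm excitation and 598 nm emission measured inhibition of the coupled detection system without aldolase. Compounds (at 57.5 uM final) were preincubated 10 min at room temperature with coupling enzyme reagent before a 20 min substrate/AmpLite Red step.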
ALDH1A1 inh: blocks purified human ALDH1A1 activity; Purified ALDH1A1, NADH fluorescence, propionaldehyde substrate; Potency, µM (series often up to 75.3 µM), for inactives: at the top dose activity, negative = inhibition, usual class: inhibitors; 7.3% of 220,000 active; AID 1030;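 further: potency means the concentration at half of the fitted maximal effect; plate controls were no enzyme wells and a reference inhibitor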
Target sequence (P00352 whole entry, looked up): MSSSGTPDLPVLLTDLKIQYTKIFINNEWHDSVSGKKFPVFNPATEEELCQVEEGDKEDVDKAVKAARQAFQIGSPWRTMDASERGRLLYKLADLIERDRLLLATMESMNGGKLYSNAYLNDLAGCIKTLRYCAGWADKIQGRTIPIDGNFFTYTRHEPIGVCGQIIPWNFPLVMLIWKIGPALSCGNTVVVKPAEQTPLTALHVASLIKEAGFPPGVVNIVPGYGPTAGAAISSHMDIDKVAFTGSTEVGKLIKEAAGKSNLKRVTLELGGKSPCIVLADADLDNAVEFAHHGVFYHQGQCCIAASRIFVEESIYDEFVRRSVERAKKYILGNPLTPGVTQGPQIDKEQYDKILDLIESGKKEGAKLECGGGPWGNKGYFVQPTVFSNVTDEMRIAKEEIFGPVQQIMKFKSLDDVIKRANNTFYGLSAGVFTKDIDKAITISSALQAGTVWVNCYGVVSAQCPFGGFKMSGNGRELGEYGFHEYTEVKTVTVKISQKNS
The depositor's hits bear a star; ? = inconclusive; · = not tested or not shown; [ ] = dose if it differs, or a comment. Unless noted, the call rests on the fitted dose curve; in most records, active means well fitted inhibition curve with a large enough effect (not every such curve was filed as active); inconclusive means small, poorly fitted or top-dose-only effect, or another doubt; inactive means no such curve, though single readings can be large or run the other way. Unless noted, on the % scale 0 is the no-effect control and ±100 the full control effect.

SMILES	GoLoco inh red	NPSR antagonist	KDM4E inh	Sfp PPTase inh	FBPA coupling cs	ALDH1A1 inh
c1ccc(-c2nccc(-c3ccco3)n2)nc1	0%	4%	?	7%	-1	?
N#Cc1cccc(-c2nccc(-n3ccnc3)n2)c1	-3%	·	·	50µM*	-1	?
CCOc1ccc(N2C(=O)C3Sc4[nH]c(=O)sc4C(/C=C/c4ccccc4)C3C2=O)cc1 (stereo not drawn)	40%	-34%	-8%	-25%	-1	11µM*
Cc1cc(C)c(S(=O)(=O)ON2C(=O)c3ccccc3C2=O)cc1C	-8%	-10%[46.1 µM]	?	20µM*	-3	?
O=C(CSc1nnc(-c2ccc(O)cc2)n1Cc1ccco1)c1ccccc1	4%	-26%[46.1 µM]	6%	?	-4	?
Cc1ccc(NC(=O)CCC(=O)NNC(=O)c2cccc([N+](=O)[O-])c2)cc1C	-1%	-7%[46.1 µM]	10%	24%	0	7%
COC(=O)c1ccccc1NC(=O)CSc1nc(C)cc(C)n1	17%	-7%	?	-15%	0	-6%
CCn1c(=O)c(C(=O)NNS(=O)(=O)c2ccc(Br)cc2)c(O)c2ccccc21	0%	-9%	?	30%	-2	-1%
Cc1ccc(C)c(NC(=O)CCC(=O)NNC(=S)Nc2ccccc2)c1	3%	4%	2%	12%	-1	5%
S=c1[nH]nc(COc2ccccc2)n1Cc1ccccc1	-2%	2%	-5%	-13%	1	11µM*
CC(C)(C)C(=O)/C(C#N)=C/c1cccs1	18%	25%	11%	8%	2	·
CC1CCc2c(sc3ncn(N)c(=N)c23)C1 (stereo not drawn)	13%	21%	?	-12%	0	·
CC/C(O)=C1\C(=O)CC(c2ccccc2)CC1=NC(C)C (stereo not drawn)	7%	-34%	-3%	-1%	5	-7%
CC(=O)N1CCN(CC(=O)Nc2cc([N+](=O)[O-])ccc2Cl)CC1	-1%	4%	-10%	-1%	-1	35µM*
O=C(/C=C/c1ccc(O)c(O)c1)O[C@@H]1C[C@@](O)(C(=O)O)C[C@H](O)[C@@H]1O	-11%	·	?	50µM*	1	?
Cn1c(=O)[nH]c(=O)c2c1nc(N1CCCC1)n2CCCSc1nnnn1-c1ccccc1	8%	17%	0%	0%	-3	11µM*
CC(=O)Nc1cccc(NC(=O)c2cc(-c3cccnc3)nc3ccc(Br)cc23)c1	18%	-14%[46.1 µM]	-11%	-18%	·	-2%
O=C(Nc1cccc(NC(=O)c2ccccc2)n1)c1ccccc1	·	·	·	-6%	2	·
COc1cc(O)c(NC(C)=O)c2nonc12	-23%	-16%[46.1 µM]	?	35µM*	-54*	-4%
COc1ccccc1C(=O)N/C(=C/c1ccccc1)C(=O)Nc1ccc(C(=O)O)cc1	8%	-3%	-1%	3%	7	1%
COc1ccc(-n2ncc3c(=O)n(Cc4c(F)cccc4Cl)cnc32)cc1	7%	19%	?	11%	0	28µM*
CSc1nnc(N2C(=O)C(O)=C(C(=O)c3ccco3)C2c2cccc(Cl)c2)s1 (stereo not drawn)	·	·	·	6.3µM*	·	·
O=C(c1ccc2ccccc2c1)C1CCCN(C(=O)c2noc3c2CCCC3)C1 (stereo not drawn)	4%	-8%	7%	?	-4	14µM*
CCOc1ccc(NC(=O)CSc2ccc(-c3ccco3)nn2)cc1	·	·	·	-12%	·	·
O=c1[nH]c(CSc2nnnn2-c2ccccc2)nc2ccccc12	7%	2%	?	10%	-1	0%
SMILES	GoLoco inh red	NPSR antagonist	KDM4E inh	Sfp PPTase inh	FBPA coupling cs	ALDH1A1 inh
CN1C(=O)C2(OCC(CO)([N+](=O)[O-])CO2)c2ccccc21 (stereo not drawn)	·	·	·	8%	3	·
CCn1c(SCC(=O)Nc2nonc2C)nnc1-c1ccco1	2%	-16%[46.1 µM]	5%	5%	-13	14µM*
COc1ccccc1OCC(=O)Nc1cc2c(cc1C(=O)O)OCCCO2	·	·	·	79µM*	10	·
COc1ccc(CCn2c(NN=C(C)C)nc3c2c(=O)[nH]c(=O)n3C)cc1	52%	-3%	?	56µM*	-24	·
CCCc1ccc(Oc2cn[nH]c2-c2ccc(O)c(C)c2O)cc1	7%	10µM*	-3%	21%	-2	5%
O=C1[C@H]2[C@@H](C(=O)N1c1cccc3ccccc13)C1(C(=O)c3ccccc3C1=O)N1CCC[C@@H]21	77%	2%[46.1 µM]	?	?	-10	11µM*
Cn1c(=O)c(C(=O)CCl)c(N)n(Cc2ccccc2)c1=O	2%	13%	1%	-2%	1	7.1µM*
O=C(NCc1ccc2c(c1)OCO2)c1nc(S(=O)(=O)Cc2ccccc2F)ncc1Cl	·	·	·	25µM*	2	·
Cc1cc(NC(=O)CCl)n(-c2nc3ccccc3s2)n1	3%	-2%	-23%	10%	4	4µM*
CC(C)(C)c1ccc(/C=C/C(=O)c2ccc(NC3=NCCCS3)cc2)cc1	-5%	7.9µM*	-4%	?	-3	20%
CCOC(=O)c1cc(C)sc1NC(=O)CSC1=NCCS1	·	·	·	-12%	1	·
O=C(Nc1ccccc1)c1ccc(Cc2nc3ccccc3[nH]2)cc1	·	·	·	·	·	1%
O=C(CC1CC2CCC1C2)Nc1nc(-c2ccccn2)cs1 (stereo not drawn)	16%	-36%	-41%	35µM*	-4	?
Cc1ccsc1C1NC(=O)c2ccccc2N1 (stereo not drawn)	12%	-5%[46.1 µM]	28µM*	5%	0	?
Cc1ccc(-n2c(O)c(C=Nc3ccc4c(c3)OCO4)c3ccccc3c2=O)cc1C	-1%	-7%[46.1 µM]	-6%	35µM*	1	3%
Cc1cccc(-c2ccc(-c3cc(=O)oc4cc(C)cc(C)c34)cc2)c1	-3%[88.7 µM]	·	·	-14%	5	8%
CCN1C(=O)/C(=C\C=C2/C=CC=CN2CC)SC1=S	338%	-56%	?	?	-31*	25µM*
Cc1ccc(-c2c3c(nc4sc(C(N)=O)c(N)c24)CCCC3)o1	4%	-8%	-12%	32µM*	-4	?
COc1ccc2[nH]c(C(=O)O)c(CCN3C(=O)c4ccc(C(=O)O)cc4C3=O)c2c1	·	·	·	4%	4	·
O=C(c1ccc(N2CCN(C(=O)c3ccc(F)c(F)c3)CC2)cc1)c1cccc(F)c1	·	·	·	0%	·	·
CCOC(=O)c1c(-c2ccc(C)cc2)csc1NC(=O)c1cc2ccccc2oc1=O	11%	10µM*	7%	?	1	?
Cc1n[nH]c(=O)nc1N/N=C/c1ccco1	4%	-2%	-19%	40µM*	-2	2%
O=C(/C=C/c1cccs1)c1ccc(N2CCOCC2)cc1	7%	-18%	-10%	-4%	0	-14%
O=C(CCCNC(=O)c1ccc(Cl)cc1)NCc1ccccc1Cl	·	·	·	6%	1	·
Cc1ccc(S(=O)(=O)Nc2ccc(NS(=O)(=O)c3ccc(C)cc3)c3ncccc23)cc1	·	·	·	14%	-6	·
